Rows were chosen to be rich in hits. Some 2.7% of all compounds tested hit in one or more screens of this group.
ATG4B inh = inhibitors of human ATG4B cysteine protease. inhibition, % at 8.33 µM. actives 0.51% (n = 340,000). ATG4B cleavage of LC3-PLA2, NBD-HPC fluorescence, 1 h. AID 504462. Q9Y4P1; in the data active = inhibition above about 40%
F508del corr = CFTR F508del correction in bronchial cells | actives 0.36% (n = 350,000) | CFBE cells, YFP halide quenching; stimulated with forskolin plus potentiator P3; % fluorescence drop versus neutral controls | activity (quench increase), % at 7.58 µM;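 active = mean added fluorescence quench of at least 8% versus neutral control, with both replicates also reaching 8%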;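 note: cells transiently co-express mutant CFTR-F508del with the halide-sensitive YFP; corrector assay measuring rescue of mutant channel to the surface after 24 h compound exposure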
CendR NRP1 mod = NRP-1/CendR interaction modulation. O14786. FAM-RPARPAR peptide binding to NRP-1, fluorescence polarization. inhibition, % at 25 µM. actives 0.85% (n = 360,000);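 active = inhibition or corrected inhibition above about 18%, plus a signal ratio from 0.5 to 1.5, limit read from the data, passing the limit was not always enough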
SKN-1 inh = blocks SKN-1 activity in C. elegans. actives 0.49% (n = 360,000). AID 624304. C. elegans VP596 Pgst-4::GFP/RFP ratio, acrylamide-induced, 24 h. inhibition, % at 21.8 µM;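 active = interference check ratio from 0.5 to 1.5 plus GFP to RFP signal ratio inhibition reaching or exceeding a fixed threshold, cut at about 30% in these data, passing the limit was not always enough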
MPTP inh = blocks calcium-induced mitochondrial swelling; isolated mouse mitochondria, Ca2+ swelling absorbance, 30 min; inhibition, % at 10 µM; actives 1.4% (n = 360,000);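 active = inhibition of 50% or more, scaled per plate between neutral and stimulator controls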;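 note: 0% = DMSO wells given calcium and 100% = 1 mM EGTA wells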
Numbers without * were called inactive; i = inactive; nt = no result shown.

SMILES	ATG4B inh	F508del corr	CendR NRP1 mod	SKN-1 inh	MPTP inh
COc1ccc(CN(C)C[C@H]2OCCCC[C@@H](C)Oc3ccc(NS(=O)(=O)c4cccs4)cc3C(=O)N([C@@H](C)CO)C[C@@H]2C)cc1	nt	0	nt	nt	nt
COc1ccc(NC(=O)Cn2nnc(C(=O)Nc3ccccc3C)c2N)cc1	-7	-2	19*	-2	2
C[C@@H]1CCCCO[C@H](CN(C)C(=O)Nc2ccc(F)cc2)[C@H](C)CN([C@@H](C)CO)C(=O)c2cc(NS(=O)(=O)c3ccc(Cl)cc3)ccc2O1	nt	0	nt	nt	nt
CCC(=O)N1CCN(c2nc(-c3ccc(Cl)cc3)cs2)CC1	-7	nt	6	34	0
NCc1cc2c3c(c1)CCCN3CCC2	-1	-2	40*	62	-1
CCC(=O)Nc1ccc2c(c1)OC[C@H](C)N(C(=O)CN(C)C)C[C@H](C)[C@@H](OC)CN(C)C2=O	nt	-1	nt	nt	nt
COCCCNC(=O)c1ccc2c(=O)n(Cc3ccc(Cl)cc3)c(=S)[nH]c2c1	-3	5	6	-6	2
CCOC(=O)/C(N=Nc1c(C)n(C)n(-c2ccccc2)c1=O)=C(/O)c1ccccc1	6	-2	32*	0	-3
COc1ccccc1/C=C/C=N/N1CCN(Cc2ccc(Cl)cc2)CC1	-12	nt	2	36*	1
CC(C)n1c(NCCO)nc2ccccc21	-6	1	26*	4	-1
CC1CC(C)CN(CCCSc2ccccc2)C1 (stereo not drawn)	5	nt	30*	4	0
O=C(NCc1ccc(F)c(F)c1)c1ccc(-c2ccc(F)c(F)c2)c2ccoc12	nt	-1	4	80*	0
COCCCNc1c2c3c(cccc3[nH]c1=O)C(=O)c1ccccc1-2	i	46*	145	45	2
COc1ccc(Br)cc1CNC(=O)CCc1nc(-c2ccc(C)cc2)no1	26	nt	23*	14	-3
Cc1c(Cl)cccc1N=c1c([N+](=O)[O-])nn(-c2ccccc2)n1O	2	-6	-7	52*	0
COCC(=O)N1CC(=O)N2[C@H](CO)[C@@H](c3ccc(C#CC4CC4)cc3)[C@@H]2C1	nt	5	nt	nt	nt
O=C(O)/C=C/C(=O)Nc1ccc(OCc2ccccc2)cc1	9	0	22*	8	2
C[C@@H]1CN([C@@H](C)CO)C(=O)c2cccc(NC(=O)Nc3ccc(C(F)(F)F)cc3)c2O[C@H]1CN(C)C(=O)Nc1ccc(C(F)(F)F)cc1	nt	1	nt	nt	nt
COc1ccc(NC(=O)N(C)C[C@H]2Oc3cc(-c4ccc(C)cc4)ccc3S(=O)(=O)N([C@H](C)CO)C[C@@H]2C)cc1	nt	3	nt	nt	nt
Cc1noc(C)c1CSc1nc2[nH]ncc2c(=O)n1-c1ccccc1	-6	nt	-6	-17	-2
S=C(NCc1ccco1)NCC1CCCO1 (stereo not drawn)	-3	11*	-13	-5	-5
CO[C@H]1CN(C)C(=O)c2ccc(NC(=O)c3cnccn3)cc2OC[C@H](C)N(CC2CC2)C[C@@H]1C	nt	-1	nt	nt	nt
C[C@H]1CCCCO[C@@H](CN(C)C(=O)c2ccccc2)[C@@H](C)CN([C@@H](C)CO)C(=O)c2cc(NS(=O)(=O)c3cn(C)cn3)ccc2O1	nt	0	nt	nt	nt
O=C(C[C@@H]1C=C[C@@H](NC(=O)c2ccccc2)[C@@H](CO)O1)Nc1ccc(-c2ccccc2)cc1	nt	-4	nt	nt	nt
COc1ccc(NC(=O)N2C[C@@H](O)COC[C@H]3O[C@@H](CC(=O)N4CCOCC4)CC[C@@H]32)cc1	nt	-2	nt	nt	nt
SMILES	ATG4B inh	F508del corr	CendR NRP1 mod	SKN-1 inh	MPTP inh
OC(c1cc(C(F)(F)F)nc2c(Cl)cc(Cl)cc12)C1CCCCN1 (stereo not drawn)	20	-1	4	21	2
Cc1nc(-c2cccc(NC(=O)c3ccco3)c2)cs1	-5	0	-12	36*	0
CO[C@@H]1CN(C)C(=O)c2ccc(NC(=O)C3CC3)cc2OC[C@@H](C)N(C(=O)c2ccccc2)C[C@H]1C	nt	0	nt	nt	nt
O=C(C[C@H]1CC[C@H]2[C@@H](COC[C@@H](O)CN2C(=O)Nc2ccc(Cl)cc2)O1)NCc1ccncn1	nt	0	nt	nt	nt
O=C(NCc1ccco1)Nc1ccc2snnc2c1	4	nt	40*	-5	-10
O=C(NNC(=O)c1ccc2ccccc2c1)c1ccc(Cl)c(Cl)c1	10	0	26*	15	1
O=C(CC(c1ccccc1)c1ccccc1)NCCOCc1ccccc1	9	0	-8	-1	-1

Compound activity deposited in PubChem BioAssay by several laboratories.
